Results: paper PMC9911399, “Two distinct binding modes provide the RNA-binding protein RbFox with extraordinary sequence specificity”
Residue numbers refer to the chain shown, from its start. In all, about 16,000 sequences were measured (“ka relative to ugcaugu”: median about 0.096, highest 2% from about 0.35 on). The list comes from a sample in which the highest values are over-represented; it also holds similar and randomly drawn sequences.

B1: CGAUGUA (DNA:RNA)
RNA: GGGAGACCGGAAUUCAGAUUGUCCCGAUGUAUUAAAUCCCGUCGUAGCCACCA
DNA 1: CAATCTGAATTCCGGTCTCCC
DNA 2: TGGTGGCTACGACGGGATT
B2: GUUUGUA (DNA:RNA)
RNA: B1 RNA with C25G, G26U, A27U
DNA 1: CAATCTGAATTCCGGTCTCCC
DNA 2: TGGTGGCTACGACGGGATT
B3: GAUUGUA (DNA:RNA)
RNA: B1 RNA with C25G, G26A, A27U
DNA 1: CAATCTGAATTCCGGTCTCCC
DNA 2: TGGTGGCTACGACGGGATT
B4: GGAUGUA (DNA:RNA)
RNA: B1 RNA with C25G
DNA 1: CAATCTGAATTCCGGTCTCCC
DNA 2: TGGTGGCTACGACGGGATT
B5: CUAUGUA (DNA:RNA)
RNA: B1 RNA with G26U
DNA 1: CAATCTGAATTCCGGTCTCCC
DNA 2: TGGTGGCTACGACGGGATT
B6: GAAUGUA (DNA:RNA)
RNA: B1 RNA with C25G, G26A
DNA 1: CAATCTGAATTCCGGTCTCCC
DNA 2: TGGTGGCTACGACGGGATT
B7: GCAUAUA (DNA:RNA)
RNA: B1 RNA with C25G, G26C, G29A
DNA 1: CAATCTGAATTCCGGTCTCCC
DNA 2: TGGTGGCTACGACGGGATT
B8: CGUUGUA (DNA:RNA)
RNA: B1 RNA with A27U
DNA 1: CAATCTGAATTCCGGTCTCCC
DNA 2: TGGTGGCTACGACGGGATT
B9: GUAUGUA (DNA:RNA)
RNA: B1 RNA with C25G, G26U
DNA 1: CAATCTGAATTCCGGTCTCCC
DNA 2: TGGTGGCTACGACGGGATT
B10: ACAUGUA (DNA:RNA)
RNA: B1 RNA with C25A, G26C
DNA 1: CAATCTGAATTCCGGTCTCCC
DNA 2: TGGTGGCTACGACGGGATT
B11: GUCCGUA (DNA:RNA)
RNA: B1 RNA with C25G, G26U, A27C, U28C
DNA 1: CAATCTGAATTCCGGTCTCCC
DNA 2: TGGTGGCTACGACGGGATT
B12: GCAUGUA (DNA:RNA)
RNA: B1 RNA with C25G, G26C
DNA 1: CAATCTGAATTCCGGTCTCCC
DNA 2: TGGTGGCTACGACGGGATT
B13: AGACUAU (DNA:RNA)
RNA: B1 RNA with C25A, U28C, G29U, U30A, A31U
DNA 1: CAATCTGAATTCCGGTCTCCC
DNA 2: TGGTGGCTACGACGGGATT
B14: CGUCGCC (DNA:RNA)
RNA: B1 RNA with A27U, U28C, U30C, A31C
DNA 1: CAATCTGAATTCCGGTCTCCC
DNA 2: TGGTGGCTACGACGGGATT
B15: UCACCUC (DNA:RNA)
RNA: B1 RNA with C25U, G26C, U28C, G29C, A31C
DNA 1: CAATCTGAATTCCGGTCTCCC
DNA 2: TGGTGGCTACGACGGGATT
B16: AAAAUUC (DNA:RNA)
RNA: B1 RNA with C25A, G26A, U28A, G29U, A31C
DNA 1: CAATCTGAATTCCGGTCTCCC
DNA 2: TGGTGGCTACGACGGGATT
B17: AGAUUGG (DNA:RNA)
RNA: B1 RNA with C25A, G29U, U30G, A31G
DNA 1: CAATCTGAATTCCGGTCTCCC
DNA 2: TGGTGGCTACGACGGGATT
B18: GUUAUGG (DNA:RNA)
RNA: GGGAGACCGGAAUUCAGAUUGUCCGUUAUGGUUAAAUCCCGUCGUAGCCACCA
DNA 1: CAATCTGAATTCCGGTCTCCC
DNA 2: TGGTGGCTACGACGGGATT
B19: GUAUGGU (DNA:RNA)
RNA: B1 RNA with C25G, G26U, U30G, A31U
DNA 1: CAATCTGAATTCCGGTCTCCC
DNA 2: TGGTGGCTACGACGGGATT
B20: CGUAUGG (DNA:RNA)
RNA: B18 RNA with G25C, U26G
DNA 1: CAATCTGAATTCCGGTCTCCC
DNA 2: TGGTGGCTACGACGGGATT
B21: GGAAUGG (DNA:RNA)
RNA: B18 RNA with U26G, U27A
DNA 1: CAATCTGAATTCCGGTCTCCC
DNA 2: TGGTGGCTACGACGGGATT
B22: AGAAUGG (DNA:RNA)
RNA: B18 RNA with G25A, U26G, U27A
DNA 1: CAATCTGAATTCCGGTCTCCC
DNA 2: TGGTGGCTACGACGGGATT
B23: GUAAUGG (DNA:RNA)
RNA: B18 RNA with U27A
DNA 1: CAATCTGAATTCCGGTCTCCC
DNA 2: TGGTGGCTACGACGGGATT
B24: AGAAUUG (DNA:RNA)
RNA: B1 RNA with C25A, U28A, G29U, A31G
DNA 1: CAATCTGAATTCCGGTCTCCC
DNA 2: TGGTGGCTACGACGGGATT
B25: GGUAUGG (DNA:RNA)
RNA: B18 RNA with U26G
DNA 1: CAATCTGAATTCCGGTCTCCC
DNA 2: TGGTGGCTACGACGGGATT
B26: GAAUGGG (DNA:RNA)
RNA: B1 RNA with C25G, G26A, U30G, A31G
DNA 1: CAATCTGAATTCCGGTCTCCC
DNA 2: TGGTGGCTACGACGGGATT
B27: GAAAUGG (DNA:RNA)
RNA: B18 RNA with U26A, U27A
DNA 1: CAATCTGAATTCCGGTCTCCC
DNA 2: TGGTGGCTACGACGGGATT
B28: CGAAUGG (DNA:RNA)
RNA: B18 RNA with G25C, U26G, U27A
DNA 1: CAATCTGAATTCCGGTCTCCC
DNA 2: TGGTGGCTACGACGGGATT
B29: GGGCCAA (DNA:RNA)
RNA: B1 RNA with C25G, A27G, U28C, G29C, U30A
DNA 1: CAATCTGAATTCCGGTCTCCC
DNA 2: TGGTGGCTACGACGGGATT
B30: UUCGUCU (DNA:RNA)
RNA: B18 RNA with G25U, U27C, A28G, G30C, G31U
DNA 1: CAATCTGAATTCCGGTCTCCC
DNA 2: TGGTGGCTACGACGGGATT
B31: GGACUAG (DNA:RNA)
RNA: B18 RNA with U26G, U27A, A28C, G30A
DNA 1: CAATCTGAATTCCGGTCTCCC
DNA 2: TGGTGGCTACGACGGGATT

Target: T1, RBFOX1 RRM RbFoxmut (Fox-RRM*) (Homo sapiens, UniProt Q9NWB1 109-208, R118D;E147R;N151S;E152T)
T1 sequence: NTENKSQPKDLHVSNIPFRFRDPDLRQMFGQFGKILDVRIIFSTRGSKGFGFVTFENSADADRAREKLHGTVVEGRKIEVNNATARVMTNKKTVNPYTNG
Assay: EMSA; HiTS-Eq, 1 nM pool, 10 min; buffer printed only for the single-RNA assays: 10 mM Tris pH 7.5, 150 mM NaCl, 3.4 mM EDTA, 0.001% NP-40, 30 C
Details: tags: His6 N-terminal (pET28a); label: 5' 32P
Procedure, shortened: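 A pool of RNA with 7 randomized nucleotides, 5′-radiolabelled and with DNA-annealed flanks, was equilibrated at 1 nM for 10 min in 50 µL with purified RbFox RRM, wild type or mutant, across increasing protein concentrations. Free RNA was separated by 8% native PAGE, excised, reverse-transcribed, barcoded by PCR and sequenced. Relative association constants were obtained from read-count changes of each RNA species versus the control reaction and normalised to the cognate motif.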

Row | Binder | binding signal
1 | B1 | 0.202 KA relative to UGCAUGU
2 | B2 | 0.446 KA relative to UGCAUGU
3 | B3 | 0.284 KA relative to UGCAUGU
4 | B4 | 0.285 KA relative to UGCAUGU
5 | B5 | 0.198 KA relative to UGCAUGU
6 | B6 | 1.18 KA relative to UGCAUGU
7 | B7 | 0.169 KA relative to UGCAUGU
8 | B8 | 0.258 KA relative to UGCAUGU
9 | B9 | 0.63 KA relative to UGCAUGU
10 | B10 | 0.2 KA relative to UGCAUGU
11 | B11 | 0.12 KA relative to UGCAUGU
12 | B12 | 1.04 KA relative to UGCAUGU
13 | B13 | 0.0902 KA relative to UGCAUGU
14 | B14 | 0.0841 KA relative to UGCAUGU
15 | B15 | 0.0699 KA relative to UGCAUGU
16 | B16 | 0.0842 KA relative to UGCAUGU

Row | Binder | binding signal
17 | B17 | 0.125 KA relative to UGCAUGU
18 | B18 | 0.123 KA relative to UGCAUGU
19 | B19 | 0.325 KA relative to UGCAUGU
20 | B20 | 0.261 KA relative to UGCAUGU
21 | B21 | 0.724 KA relative to UGCAUGU
22 | B22 | 0.541 KA relative to UGCAUGU
23 | B23 | 0.0836 KA relative to UGCAUGU
24 | B24 | 0.129 KA relative to UGCAUGU
25 | B25 | 0.419 KA relative to UGCAUGU
26 | B26 | 0.21 KA relative to UGCAUGU
27 | B27 | 0.0639 KA relative to UGCAUGU
28 | B28 | 0.72 KA relative to UGCAUGU
29 | B29 | 0.0698 KA relative to UGCAUGU
30 | B30 | 0.0697 KA relative to UGCAUGU
31 | B31 | 0.0756 KA relative to UGCAUGU
